Over roughly 59,000 sequences, the read-out has its median near -0.00055; the lowest 2% begin near -2. The sample as a whole holds a higher share of the lowest values than the screen did.

This test can be described thus: Identification of proteins required for the processing of the EWS-FLI1 nascent transcript.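 Further: robust z of luciferase light less the median z of siRNAs with the same seed.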 Particulars: TC32 Ewing sarcoma NR0B1-luc vs CMV-luc (EWS-FLI1 target promoter against control promoter), 48 h; screened at 20 nM (by protocol). The method, then:
Ewing sarcoma (ES) cells depend on the EWS-FLI1 fusion transcription factor for cell survival. Using an assay of EWS-FLI1 activity and genome-wide siRNA screening we have identified proteins required for the processing of the EWS-FLI1 nascent transcript. Parallel genome-wide siRNA-mediated RNAi screens were conducted in Ewing sarcoma TC32 cell lines expressing a luciferase (luc) reporter protein driven by either the promoter of the EWS-FLI1 target gene NR0B1 (TC32-NR0B1-luc) or the CMV promoter (TC32-CMV-luc). Luciferase activity was assessed 48 hours post siRNA-transfection.
Twenty microl of serum-free media containing Lipofectamine RNAiMax (0.05 microl) was added to wells containing siRNA (0.8 pmol). Lipid and siRNA were allowed to complex for 45 min at ambient temperature before addition of 600 cells in RPMI-1640, 20% FBS to yield final transfection mixtures containing 20 nM siRNA in RPMI-1640, 10% FBS. Luciferase expression was measured using OneGlo (Promega, Madison, WI). The genome-wide screening campaign was conducted using Ambion's human genome library version 4.1 (Ambion, Austin TX). This library targets approximately 21000 human genes, three siRNAs per gene. Each siRNA is arrayed in an individual well of a 384-well plate. Parallel transfections were conducted in TC32-NR0B1-luc and TC32-CMV-luc cell lines and luciferase expression (OneGlo, Promega) was assayed 48 h later on a PerkinElmer Envision 2104 Multilabel plate reader (PerkinElmer, Waltham, MA). Qiagen's AllStars Negative control was incorporated on all screening plates for normalization (16 wells per plate). Qiagen, Germantown, MDsiGL4 was incorporated as a positive transfection control (16 wells per plate) on all plates. […] The raw luciferase data for the NR0B1- and CMV-luc screens were normalized and z-score-MAD transformed using standard methods (Chung et al., 2008). The miRNA-like seed sequence of every siRNA was determined and the median z-score for all siRNA sequences with the same seed sequence was calculated. This z-score was subtracted from the z-score associated with each siRNA with that seed sequence to generate a seed-adjusted z-score value (Z) that was used when the results for the three siRNAs corresponding to each gene were compared (Marine et al., 2012)
In turn, UUUGCAUUCAUAAAGAAUU against ING3 came in with a seed-corrected z-score of -0.246. UUUCUUAGGUGUAUUGACC against PRDX1: the seed-corrected z-score was determined as -1.23.

In turn, UUUGAUGAAGGGUACGUGG against KIF11 displayed a seed-corrected z-score of -2.31. As to AAGGUGAUAAGUACAGUCA against LINC00977, the seed-corrected z-score was 0.26. In turn, UCCGAUACCGACAAUAACC against ADAM7 yielded a seed-corrected z-score of 0.224. UCUCGUUUAUCUACAUCUC against AUTS2 returned a seed-corrected z-score of 0.181. UAGGUGUUGAUGAUCUCCC against XAB2: the seed-corrected z-score is -2.44. The same measure for UAAUCAAUCAUAGAGAUAG against GSTO1: 0.0812; for UUCAGUUUAAAAUCGUUUC against CENPL: 0.133; for UCAGUGACAACAUCACGGC against PPP2R5D: 0.201.

In turn, AAUGCUCCAAGACUGGAGG against PTCRA registered a seed-corrected z-score of -1.44. Regarding AUCUUGUUCCGCAUGGUCU against AMOTL2, the seed-corrected z-score was 0.501. The same measure for UCUGCUUUGCAAAUAGCCG against SRD5A1: -3.07.

As to AUAGAUACAGGUGAUGCAG against EGLN2, the seed-corrected z-score came to 1.45. UCCAGUUCUCCGGUGAUCU against SYNE3 displayed a seed-corrected z-score of 0.481. Take UUCGUGAUCAUCUUCUCAC against PHYH: the seed-corrected z-score stood at 0.854.

UGACUGUAAACAGAGGCGG against SSR4 gave a seed-corrected z-score of -0.396. For UUCAGGUGGACGAACAGCG against ADAMTS8, the seed-corrected z-score is -0.634. Next, UUUGCGGUCAGGUUUCACC against MTNR1A: -0.693; UCUUUGUUCCAUCAUGACC against NDUFAF7: 0.211. UCCAGUUCCAGAACUAUCU against HES2 showed a seed-corrected z-score of 0.537.

For UACGAUCAUUGCACUGUCC against FBN1, the seed-corrected z-score is -0.21. Sequence UGUGGUUCCAAGGCACGUC against CCER2 returned a seed-corrected z-score of -2.12. Next, UGAGUUUGAAGGUGAAUUC against TMEM207: 0.374; AGCAUCUUGACAUUCAUCU against MYL4: -0.225; AUUGAUAUAAGGAUCAACA against OR5K1: 0.45. The same measure for UAUGCUAAGGUAGCAGUUG against RNF133: 0.16; for UUUGGUGAUAGGGUGCUCG against C5orf60: -3.47. In turn, UAUUGUUAAGGACUUUAAC against DNAJB6 displayed a seed-corrected z-score of 0.648.

For UAGACUAGAAUGGUCACUC against DDIAS, the seed-corrected z-score is 0.728. For UCAGGUACUCUAACACCGC against HIST1H2AC, the seed-corrected z-score came out at -0.00982. Next, AUCUGGUUCAUUACAGUAG against BSDC1: -2.55. Next, UUCGGUCUGCUAAUGCUGG against CNOT2: 1.7; UCUCGAUUUAGCUUAGGCC against SKP2: -0.249; UCCUGGAGCAUAUCCGAGC against TMPRSS5: 0.289. In the case of UCGGUUGCGAAUCAGAAUC against NOTCH2, the seed-corrected z-score is -2.01. UCAUUUUGAAUUGAAGAUG against FAM76A displayed a seed-corrected z-score of 0.228.

(Values after PubChem BioAssay AID1159506 (National Center for Advancing Translational Sciences (NCATS), 2015).)
